Inconclusive results are not listed. The source made the active and inactive calls. Unless noted, calls follow the shape of the dose curve; as a rule, active = well fitted curve in the direction sought with a large enough effect in the repeat runs; inconclusive = weak or mixed curves; inactive = no such curve, though single readings can be large; an effect the other way counts as inactive or inconclusive.
Key:
[1] = qHTS assay to identify small molecule agonists of the peroxisome proliferator-activated receptor delta (PPARd) signaling pathway - cell viability counter screen (AID 743211); also: nearly all actives have a fitted effect of over 55% in size
How it was run: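 Viability was measured as CellTiter-Glo luminescence (30 min, room temperature) in the same wells as the beta-lactamase readout. GeneBLAzer PPARd UAS-bla HEK293H cells received compound after 5 h plating and were incubated 17 h at 37 C.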

[2] = qHTS assay to identify small molecule antagonists of the peroxisome proliferator-activated receptor delta (PPARd) signaling pathway - cell viability counter screen (AID 743213); also: nearly all actives have a fitted effect of over 50% in size
How it was run: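 Agonist-stimulated (L165041, 300 nM final) HEK293H PPARd UAS-bla cells are exposed to compounds for 17 h at 37 C, and ATP-based luminescence (CellTiter-Glo) from the same wells reports cytotoxicity.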

[3] = qHTS assay to identify small molecule agonists of the farnesoid-X-receptor (FXR) signaling pathway - cell viability counter screen (AID 743218); also: nearly all actives have a fitted effect of over 45% in size
How it was run: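 FXR-UAS-bla HEK 293T cells, plated 5 h at 37 C, were exposed to compounds for 16 h at 37 C. CellTiter-Glo was then added to the same wells as the bla readout; luminescence read after 30 min at room temperature.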

[4] = target: Peroxisome proliferator-activated receptor delta (Homo sapiens) (UniProt Q03181); experiment: qHTS assay to identify small molecule agonists of the peroxisome proliferator-activated receptor delta (PPARd) signaling pathway (AID 743212; calls by dose curve)
Peroxisome proliferator-activated receptor delta (Homo sapiens), sequence (Q03181 whole entry, looked up): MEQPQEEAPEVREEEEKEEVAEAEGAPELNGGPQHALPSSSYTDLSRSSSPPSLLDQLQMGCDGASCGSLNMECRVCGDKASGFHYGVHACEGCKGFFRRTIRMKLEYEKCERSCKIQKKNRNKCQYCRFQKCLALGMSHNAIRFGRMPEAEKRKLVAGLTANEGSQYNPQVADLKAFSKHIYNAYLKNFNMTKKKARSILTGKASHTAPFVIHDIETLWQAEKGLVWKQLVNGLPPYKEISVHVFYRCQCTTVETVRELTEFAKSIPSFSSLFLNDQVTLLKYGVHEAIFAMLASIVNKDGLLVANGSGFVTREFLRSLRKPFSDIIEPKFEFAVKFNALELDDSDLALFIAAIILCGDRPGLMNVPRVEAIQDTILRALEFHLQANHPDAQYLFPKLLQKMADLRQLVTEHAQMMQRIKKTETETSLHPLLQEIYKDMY
How it was run: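 HEK293H PPARd-bla cells; 5 h preincubation 37 C/5% CO2; compound (DMSO) 37 C; LiveBLAzer B/G FRET substrate 2 h RT; fluorescence intensity.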

[5] = qHTS assay to identify small molecule antagonists of the farnesoid-X-receptor (FXR) signaling pathway - cell viability counter screen (AID 743221; active = well fitted cell-killing curve with a large enough effect in the repeat runs, not every such curve was filed as active; also: nearly all actives have a fitted effect of over 50% in size)
How it was run: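 Cytotoxicity counter screen run in the FXR-bla reporter wells: HEK 293T cells exposed to compound with 50 uM (final) chenodeoxycholic acid for 16 h, 37 C, then viability measured by CellTiter-Glo luminescence after 30 min, room temperature.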

[6] = target: Vitamin D3 receptor (Homo sapiens) (UniProt P11473); experiment: qHTS assay to identify small molecule agonists of the vitamin D receptor (VDR) signaling pathway (AID 743222; calls by dose curve)
Vitamin D3 receptor (Homo sapiens), sequence (P11473 whole entry, looked up): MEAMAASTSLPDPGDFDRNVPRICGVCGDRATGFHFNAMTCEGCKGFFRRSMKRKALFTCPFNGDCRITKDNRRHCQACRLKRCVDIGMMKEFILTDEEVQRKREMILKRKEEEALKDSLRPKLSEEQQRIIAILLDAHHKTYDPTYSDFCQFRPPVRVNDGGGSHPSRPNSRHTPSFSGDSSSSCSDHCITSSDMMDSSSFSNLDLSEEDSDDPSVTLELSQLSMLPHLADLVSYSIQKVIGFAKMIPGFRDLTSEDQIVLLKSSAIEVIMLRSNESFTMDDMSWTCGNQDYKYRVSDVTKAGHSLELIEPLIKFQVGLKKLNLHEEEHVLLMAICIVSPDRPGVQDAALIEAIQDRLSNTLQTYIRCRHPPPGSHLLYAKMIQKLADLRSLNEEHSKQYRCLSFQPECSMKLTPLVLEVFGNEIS
How it was run: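 VDR-bla cells were plated 4 h at 37C/5% CO2, then exposed to compounds in DMSO for 16 h. After LiveBLAzer B/G FRET substrate addition and 2 h at room temperature, beta-lactamase reporter fluorescence was read.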

[7] = target: Vitamin D3 receptor (Homo sapiens) (UniProt P11473); experiment: qHTS assay to identify small molecule antagonists of the vitamin D receptor (VDR) signaling pathway (AID 743223; active = well fitted inhibition curve with a large enough effect in the signal ratio in the repeat runs, not every such curve was filed as active; the % refers to the signal ratio)
How it was run: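 Antagonist mode: compound added to VDR-bla cells alongside agonist 1alpha,25-dihydroxyvitamin D3 (3 nM final), incubation 16 h at 37C. Read-out is LiveBLAzer FRET fluorescence, 2 h at room temperature.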

[8] = target: Peroxisome proliferator-activated receptor delta (Homo sapiens) (UniProt Q03181); experiment: qHTS assay to identify small molecule antagonists of the peroxisome proliferator-activated receptor delta (PPARd) signaling pathway (AID 743215; active = well fitted inhibition curve with a large enough effect in the signal ratio in the repeat runs, not every such curve was filed as active; the % refers to the signal ratio; also: series mostly up to about 62 µM)
How it was run: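 PPARd UAS-bla HEK293H cells were pre-incubated 5 h at 37 C, then given test compounds in DMSO plus agonist L165041 (300 nM final). After 17 h at 37 C, beta-lactamase FRET substrate was added; fluorescence read after 2 h at room temperature.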

[9] = target: Bile acid receptor (Homo sapiens) (UniProt Q96RI1); experiment: qHTS assay to identify small molecule antagonists of the farnesoid-X-receptor (FXR) signaling pathway (AID 743217; active = well fitted inhibition curve with a large enough effect in the signal ratio in the repeat runs, not every such curve was filed as active; the % refers to the signal ratio)
Bile acid receptor (Homo sapiens), sequence (Q96RI1 whole entry, looked up): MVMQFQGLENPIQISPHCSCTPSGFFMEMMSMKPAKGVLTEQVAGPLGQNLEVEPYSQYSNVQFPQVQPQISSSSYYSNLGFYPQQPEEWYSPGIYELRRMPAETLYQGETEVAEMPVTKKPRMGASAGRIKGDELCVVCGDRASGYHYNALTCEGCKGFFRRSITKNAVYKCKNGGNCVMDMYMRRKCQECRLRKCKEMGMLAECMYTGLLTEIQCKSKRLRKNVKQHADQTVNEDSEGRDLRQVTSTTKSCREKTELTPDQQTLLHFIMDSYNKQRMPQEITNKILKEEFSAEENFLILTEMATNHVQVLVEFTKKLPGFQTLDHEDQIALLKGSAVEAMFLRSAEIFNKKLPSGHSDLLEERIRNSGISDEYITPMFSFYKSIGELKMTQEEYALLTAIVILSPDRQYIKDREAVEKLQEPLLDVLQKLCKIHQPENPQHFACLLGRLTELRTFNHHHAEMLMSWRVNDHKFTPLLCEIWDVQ
How it was run: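 FXR-UAS-bla HEK 293T cells pre-incubated 5 h at 37 °C, then exposed to compounds with chenodeoxycholic acid (50 uM final) for 16 h at 37 °C. Beta-lactamase reporter read by LiveBLAzer B/G FRET substrate fluorescence after 2 h at room temperature.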

[10] = target: Bile acid receptor (Homo sapiens) (UniProt Q96RI1); experiment: qHTS assay to identify small molecule agonists of the farnesoid-X-receptor (FXR) signaling pathway (AID 743220; active = well fitted activation curve with a large enough effect in the signal ratio in the repeat runs, not every such curve was filed as active; the % refers to the signal ratio)
How it was run: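 Beta-lactamase reporter under UAS control in GeneBLAzer FXR HEK 293T cells (5000/well) measured with LiveBLAzer FRET substrate after 2 h at room temperature. Compound exposure lasted 16 h at 37C.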

Measured: outcome

CC1OCCC1=O (stereo unspecified)
inactive: [1] | [2] | [3]

CC(CO)(CO)CO
not listed: [8] | [9] | [10]
inactive: all other assays above

Cc1c(C(=O)c2c[nH]n(C)c2=O)ccc(S(C)(=O)=O)c1C1=NOCC1
inactive: [1] | [4] | [2] | [5] | [6]

CC(=O)O[Si](C)(OC(C)=O)OC(C)=O
inactive: [1] | [4] | [8] | [5] | [6] | [7]

CCc1occc(=O)c1O
inactive: [1] | [4] | [8] | [9] | [10] | [5]

CC1=C(C(=O)O)N2C(=O)[C@@H](NC(=O)[C@H](N)c3ccccc3)[C@H]2SC1
inactive: [1] | [4] | [2] | [5] | [6] | [7]

O=C1OCCO1
not listed: [2] | [7]
inactive: all other assays above

CC(Oc1cc(Cl)ccc1Cl)C(=O)O (stereo unspecified)
inactive: [1] | [2] | [8] | [3] | [5]

CCC(=O)Oc1ccc2c(c1)CC[C@@H]1[C@@H]2CC[C@@]2(C)[C@H]1C[C@@H](OC(=O)CC)[C@@H]2OC(=O)CC
not listed: [4] | [8]
inactive: all other assays above

CN(C)CCCCl
not listed: [2] | [7] | [8]
inactive: all other assays above

O=Cc1ccccc1Cl
not listed: [4] | [7] | [8]
inactive: all other assays above

C=CC(=O)CCCCC
inactive: [1] | [4] | [2] | [5]

CCN(CC)CCN
not listed: [4] | [7] | [8]
inactive: all other assays above

CCO
not listed: [2] | [8]
inactive: all other assays above

CCCCCCC1(C)CCC(=O)O1 (stereo unspecified)
inactive: [1] | [4] | [3] | [5] | [6] | [7]

O=C(O)[C@H](O)c1ccccc1
not listed: [2]
inactive: all other assays above

C=CCOC(=O)CCCCCC
inactive: [1] | [4] | [2] | [6] | [7]

CCCCCCCCCCCCCCC(=O)NC(CO)CCCCCCCCCCCCCC (stereo unspecified)
not listed: [2] | [8]
inactive: all other assays above

COc1ccc2c(c1)c1c3n2CCN(C)C3=NCC1
inactive: [1] | [4] | [2] | [5] | [6] | [7]

Fc1ccccc1
inactive: [1] | [4] | [3] | [5] | [6]

N[C@@H](CSCCCO)C(=O)O
inactive: [1] | [2] | [8] | [5] | [6] | [7]

CN(C)CCN(C)CCO
not listed: [4] | [7] | [8]
inactive: all other assays above

c1ccc(B(c2ccccc2)c2ccccc2)cc1
not listed: [2] | [8]
inactive: all other assays above

CCC(C)C(C)=O (stereo unspecified)
not listed: [8] | [9] | [10]
inactive: all other assays above

N#Cc1cscn1
inactive: [1] | [2] | [9] | [3] | [10] | [5]

OCC1(CO)COCOC1
inactive: [1] | [4] | [8] | [9] | [10] | [5]

CC1(C)Oc2ccc(C#N)cc2[C@@H](N2CCCC2=O)[C@@H]1O
inactive: [1] | [2] | [9] | [3] | [10] | [5]

CC(=O)c1cc(C)oc1C
inactive: [1] | [4] | [8] | [5] | [6] | [7]

COC(=O)c1ccccc1C(=O)O
not listed: [2] | [9] | [10]
inactive: all other assays above

CCC(=O)c1c(O)cc(O)cc1O
inactive: [1] | [2] | [9] | [10] | [5]

Cc1cc(-c2ccccc2)nnc1NCCN1CCOCC1
inactive: [1] | [4] | [3] | [5] | [6] | [7]

— PubChem BioAssay (Tox21)
